Eight molecules from PubChem BioAssay (NCI) can be followed below.

Holding throughout (assay): NCI-60 one-dose screen, 48 h (100 = growth as untreated, 0 = no growth, -100 = all killed)
One test has as its system NCI-H23 lung. The note with it: 10 µM unless noted.
For a further test, the system named is NCI-H226 lung. The conditions noted are these: 10 µM unless noted.
For a further test, the system named is NCI-H322M lung. The conditions noted are these: 10 µM unless noted.
A further test concerns HOP-62 NSCLC. The conditions noted are these: 10 µM unless noted.
The next test concerns NCI-H460 lung. The note with it: 10 µM unless noted.
A further test concerns HOP-92 NSCLC. The note with it: 10 µM unless noted.
The next test deals with NCI-H522 lung. The conditions noted are these: 10 µM unless noted.
A further test concerns A549/ATCC NSCLC. The conditions noted are these: 10 µM unless noted.
The subject of a further test is 786-0 renal. The conditions noted are these: 10 µM unless noted.
The next test deals with COLO 205 colon. The note with it: 10 µM unless noted.
For another test, the system named is DU-145 prostate. The conditions noted are these: 10 µM unless noted.
The subject of another test is K-562 leukemia. The conditions noted are these: 10 µM unless noted.
For the next test, the system named is MALME-3M melanoma. The note with it: 10 µM unless noted.
The next test has as its system MDA-MB-231 breast. The conditions noted are these: 10 µM unless noted.
For a further test, the system named is RXF 393 renal. The note with it: 10 µM unless noted.
Another test deals with SF-268 CNS. The note with it: 10 µM unless noted.
A further test relates to SF-295 CNS. The conditions noted are these: 10 µM unless noted.
A further test has as its system SF-539 CNS. The conditions noted are these: 10 µM unless noted.
A further test has as its system UACC-257 melanoma. The conditions noted are these: 10 µM.
The next test concerns M14 melanoma. The note with it: 10 µM unless noted.

About 83,000 compounds went through this panel and 20% of them were active in at least one assay; those are over-represented in the sample as a whole.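 A percent growth of 40 corresponds to 60% growth inhibition; 0 means no net growth; -100 means all cells died. Active threshold: below 10.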 A number with no mark means an inactive call. Active and inactive are the calls of the source.

Take `Cn1ccnc1C(=O)/C=C/c1ccc(C(=O)Nc2ccc(NC(=O)CCNC(=O)c3csc(Br)n3)cc2)cc1`: the growth with NCI-H23 lung was 43.5%; with NCI-H226 lung it was 84.5%; with NCI-H322M lung, 66.2%; in the test with HOP-62 NSCLC, 62.6%; with NCI-H460 lung, 46.2%; in the test on HOP-92 NSCLC, 103%. In addition, the growth was 29% in the test with NCI-H522 lung; 64.5% in the test with A549/ATCC NSCLC; 66.3% in the test on 786-0 renal; 85.7% with COLO 205 colon; 11.9% in the test with DU-145 prostate; 16% in the test with K-562 leukemia. For the same molecule, the growth in the test with MALME-3M melanoma was 102%; in the test with MDA-MB-231 breast, 72.9%; with RXF 393 renal it was 68.2%; in the test on SF-268 CNS it was 62.2%; in the test on SF-295 CNS, 81.3%; with SF-539 CNS, 7.51% (active). For the same molecule, the growth in the test on UACC-257 melanoma is 88.6%.

For the molecule `CS(=O)(=O)c1ccc(-c2nn(-c3ccccc3)cc2/C=N/NC(=O)c2ccncc2)cc1`, the growth in the test on NCI-H23 lung was 97.5%; with NCI-H226 lung, 110%; in the test on NCI-H322M lung, 96.9%; with HOP-62 NSCLC, 105%; in the test on NCI-H460 lung, 114%; with HOP-92 NSCLC, 96.3%. Further, the growth with NCI-H522 lung is 84.7%; in the test with A549/ATCC NSCLC, 102%; in the test with 786-0 renal, 82.6%; in the test with COLO 205 colon, 110%; in the test with DU-145 prostate, 88.8%; with K-562 leukemia, 62.5%. Moreover, the growth in the test on MALME-3M melanoma is 95.5%; in the test with MDA-MB-231 breast it was 104%; in the test with RXF 393 renal it was 78.2%; with SF-268 CNS it was 101%; in the test on SF-295 CNS it was 102%; in the test with SF-539 CNS, 101%. The growth in the test with UACC-257 melanoma is 96.7%.

With `O=C(/C=C/c1cccc(O)c1)c1ccc(O)cc1`, the growth was 72% in the test on NCI-H23 lung; 103% in the test with NCI-H226 lung; 88.5% in the test with NCI-H322M lung; 79.9% in the test with HOP-62 NSCLC; 92.8% in the test with NCI-H460 lung; 104% in the test on HOP-92 NSCLC. Also, the growth in the test on NCI-H522 lung was 65.6%; in the test with A549/ATCC NSCLC it was 90.1%; in the test on 786-0 renal it was 85%; with COLO 205 colon, 120%; with DU-145 prostate, 15.8%; in the test with K-562 leukemia, 23.2%. Also, the growth in the test with MALME-3M melanoma was 106%; with MDA-MB-231 breast, 89.3%; with RXF 393 renal, 94.8%; in the test with SF-268 CNS, 89.9%; in the test on SF-295 CNS, 98.2%; in the test with SF-539 CNS, 43.3%. For the same molecule, in the test on UACC-257 melanoma, the growth is 95.3%.

Regarding `COc1ccc(N2C(=O)c3cc(OC)c(OC)cc3NC2SCc2ccccc2)cc1` (stereo not drawn), the growth in the test on NCI-H23 lung was 107%; in the test with NCI-H226 lung it was 102%; with NCI-H322M lung it was 104%; in the test on HOP-62 NSCLC, 107%; in the test on NCI-H460 lung, 122%; in the test with HOP-92 NSCLC, 112%. The growth was 95.2% in the test on NCI-H522 lung; 110% in the test with A549/ATCC NSCLC; 117% in the test with 786-0 renal; 109% in the test on COLO 205 colon; 110% with DU-145 prostate; 88.6% in the test on K-562 leukemia. For the same molecule, the growth in the test with MALME-3M melanoma was 95.2%; in the test on MDA-MB-231 breast, 91.5%; with RXF 393 renal it was 144%; in the test with SF-268 CNS, 110%; with SF-295 CNS it was 103%; in the test with SF-539 CNS, 94.3%. Besides, in the test on UACC-257 melanoma, the growth is 105%.

Take `ClC(Cl)c1nc(-c2cccs2)n2nc(-c3ccccc3)cc2n1`: the growth is 4.85% (active) in the test with NCI-H23 lung; 82.6% in the test on NCI-H226 lung; -28.8% (active) in the test on NCI-H322M lung; -6.27% (active) in the test with HOP-62 NSCLC; -40.1% (active) with NCI-H460 lung; -27.7% (active) with HOP-92 NSCLC. The growth was 75.1% in the test with NCI-H522 lung; -16.1% (active) in the test on A549/ATCC NSCLC; 40.2% with 786-0 renal; -40.7% (active) in the test on COLO 205 colon; -24.3% (active) in the test with DU-145 prostate; 27.9% in the test with K-562 leukemia. Moreover, the growth was 67.7% with MALME-3M melanoma; -26.9% (active) with MDA-MB-231 breast; -73.2% (active) in the test on RXF 393 renal; 6.38% (active) in the test on SF-268 CNS; -27.6% (active) in the test with SF-295 CNS; -44% (active) in the test with SF-539 CNS. Besides, the growth with UACC-257 melanoma is 16.3%.

Regarding `NCCN1CCN(c2nc(-c3ccccc3)nc3nc(-c4ccccc4)oc23)CC1`, the growth in the test on NCI-H23 lung was -42.7% (active); with NCI-H226 lung it was -57.6% (active); in the test with NCI-H322M lung, -41.4% (active); with HOP-62 NSCLC it was 0.341% (active); in the test with NCI-H460 lung, -67.7% (active); in the test with HOP-92 NSCLC, 58.9%. Also, the growth in the test with NCI-H522 lung is -13.1% (active); in the test on A549/ATCC NSCLC, -63.7% (active); in the test on 786-0 renal, -83.3% (active); in the test with COLO 205 colon it was -44.7% (active); with DU-145 prostate it was -79% (active); in the test with K-562 leukemia, 6.56% (active). Further, the growth was -68.8% (active) with MALME-3M melanoma; -74.5% (active) with MDA-MB-231 breast; 49.6% with RXF 393 renal; -64.7% (active) with SF-268 CNS; -83.6% (active) with SF-295 CNS; -87.6% (active) in the test with SF-539 CNS. In the test on UACC-257 melanoma, the growth was 93.4%.

On to `NS(=O)(=O)c1ccc(Nc2nc(N/N=C/c3ccc(C(F)(F)F)cc3)nc(Nc3ccccc3)n2)cc1`, for which the growth in the test on NCI-H23 lung was 52.8%; in the test on NCI-H226 lung it was 36.7%; in the test with NCI-H322M lung it was 52.6%; with HOP-62 NSCLC, 38%; in the test on NCI-H460 lung, 14.6%; in the test on HOP-92 NSCLC it was 57.4%. In addition, the growth with NCI-H522 lung was 38%; with A549/ATCC NSCLC, 27.6%; in the test on 786-0 renal, -3.55% (active); in the test with COLO 205 colon, 29.3%; in the test on DU-145 prostate, 39.3%; with K-562 leukemia, 17.5%. The growth in the test on MALME-3M melanoma was 22.4%; in the test with MDA-MB-231 breast, 26.1%; in the test with RXF 393 renal it was -39.5% (active); with SF-268 CNS it was 50.4%; in the test with SF-295 CNS it was 4.66% (active); in the test on SF-539 CNS it was 23.8%. Further, the growth in the test with UACC-257 melanoma is 39.6%.

In the case of `CCCCCCNC(=O)Oc1ccc(/C(=C(\C)c2ccc(Cl)cc2)c2ccc(OCCN(C)C)cc2)cc1`, the growth in the test on NCI-H23 lung is 76.3%; in the test with NCI-H226 lung, 101%; in the test with NCI-H322M lung, 78.1%; in the test on HOP-62 NSCLC, 75.5%; in the test on NCI-H460 lung it was 6.53% (active); with HOP-92 NSCLC, 38.4%. Besides, the growth with NCI-H522 lung was 83.5%; in the test with A549/ATCC NSCLC, 72.7%; in the test on 786-0 renal, 39.8%; in the test on COLO 205 colon, 11.6%; in the test with DU-145 prostate, 83.4%; in the test on K-562 leukemia it was 4.21% (active). The growth in the test with MALME-3M melanoma is -33.7% (active); with MDA-MB-231 breast, 58.5%; in the test on RXF 393 renal, 46%; in the test with SF-268 CNS, 65.4%; with SF-295 CNS, 84.8%; in the test on SF-539 CNS, 42%. For the same molecule, the growth with UACC-257 melanoma was 18.9%; in the test on M14 melanoma it was 3.61% (active).
